Experimental data as given in PubChem BioAssay (Tox21).
Values joined by “and” are separate entries in the source; they are usually repeats but may differ in a detail not shown here. Equal values may be shown once. Some structures have more than one record in an assay (separate samples or runs), and their calls can disagree. Active and inactive are the calls of the source. Entries that show only a call come without a potency. Unless noted, calls follow the shape of the dose curve; as a rule, active = well fitted curve in the direction sought with a large enough effect in the repeat runs; inconclusive = weak or mixed curves; inactive = no such curve, though single readings can be large; an effect the other way counts as inactive or inconclusive.

Assays:
[1] = qHTS assay to test for compound auto fluorescence at 535 nm (green) in HEK293 cells (AID 720680)
[2] = qHTS assay to test for compound auto fluorescence at 460 nm (blue) in HEK293 cell free culture (AID 720681)
Method in brief: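 Test compounds were pinned into cell-free culture medium (DMEM with 10% FBS) and fluorescence was read directly at Ex/Em 405/460 nm. Signals were expressed as fluorescence equivalents of triamterene, with DMSO vehicle as control.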

[3] = qHTS assay to test for compound auto fluorescence at 535 nm (green) in HEK293 cell free culture (AID 720682)
Method in brief: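 Using fluorescein as calibrant, autofluorescence was quantified at 485/535 nm in cell-free DMEM containing 10% FBS after pintool addition of compound or vehicle.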

[4] = qHTS assay to test for compound auto fluorescence at 590 nm (red) in HEK293 cell free culture (AID 720683)
Method in brief: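 Tox21 10K library compounds were pinned into cell-free DMEM with 10% FBS and fluorescence was read at excitation 540 nm. Activity is expressed as Rose Bengal sodium equivalency.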

[5] = qHTS assay to test for compound auto fluorescence at 460 nm (blue) in HepG2 cell free culture (AID 720685)
Method in brief: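 Compound (23 nL) or DMSO pinned into cell-free MEM with 10% FBS; blue fluorescence read at 405/460 nm excitation/emission, expressed as auto-fluorescence equivalency to triamterene.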

[6] = qHTS assay to test for compound auto fluorescence at 535 nm (green) in HepG2 cell free culture (AID 720686)
[7] = qHTS assay to test for compound auto fluorescence at 460 nm (blue) in HepG2 cells (AID 720687)
Method in brief: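 Cells (2,000/well in MEM with 10% FBS) attached overnight at 37 C, then were exposed to compound or DMSO for 1 hr at 37 C, 5% CO2. Fluorescence read at Ex/Em 405/460 nm, expressed as triamterene-equivalent signal.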

[8] = molecular target: Glucocorticoid receptor (Homo sapiens) (UniProt P04150); assay: qHTS assay to identify small molecule agonists of the glucocorticoid receptor (GR) signaling pathway (AID 720691; active = well fitted activation curve with a large enough effect in the signal ratio in the repeat runs, not every such curve was filed as active; inconclusive = weak or mixed curves, or effect the other way; inactive = no such curve, though single readings can be large or run the other way; the % refers to the signal ratio; also: potency is read from the fitted curve at half-maximal effect)
Glucocorticoid receptor (Homo sapiens), sequence (P04150 whole entry, looked up): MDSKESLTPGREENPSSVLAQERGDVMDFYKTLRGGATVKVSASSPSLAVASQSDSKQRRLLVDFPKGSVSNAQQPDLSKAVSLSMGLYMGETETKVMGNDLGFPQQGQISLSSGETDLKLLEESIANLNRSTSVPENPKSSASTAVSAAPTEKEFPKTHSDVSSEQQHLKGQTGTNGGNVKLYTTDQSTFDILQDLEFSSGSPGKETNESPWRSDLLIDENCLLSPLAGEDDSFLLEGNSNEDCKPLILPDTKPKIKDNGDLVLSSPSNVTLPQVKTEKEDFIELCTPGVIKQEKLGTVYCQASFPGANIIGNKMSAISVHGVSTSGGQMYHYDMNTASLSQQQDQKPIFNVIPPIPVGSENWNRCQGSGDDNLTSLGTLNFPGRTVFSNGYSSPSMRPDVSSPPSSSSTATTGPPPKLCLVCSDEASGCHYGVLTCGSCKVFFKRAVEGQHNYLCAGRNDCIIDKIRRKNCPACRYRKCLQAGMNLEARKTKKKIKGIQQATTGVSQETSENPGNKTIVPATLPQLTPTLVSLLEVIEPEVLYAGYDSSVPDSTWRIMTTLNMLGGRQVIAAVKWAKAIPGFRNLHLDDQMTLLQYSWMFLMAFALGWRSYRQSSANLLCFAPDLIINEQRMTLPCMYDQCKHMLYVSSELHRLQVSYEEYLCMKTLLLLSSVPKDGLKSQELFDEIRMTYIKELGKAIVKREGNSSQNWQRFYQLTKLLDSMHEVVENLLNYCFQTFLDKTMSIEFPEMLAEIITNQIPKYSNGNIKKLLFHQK
Method in brief: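 Fluorescence intensity from LiveBLAzer B/G FRET substrate (2 h, room temperature) reports beta-lactamase expression driven by the glucocorticoid response element in GR-bla HeLa cells after 18 h compound exposure at 37 C.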

[9] = qHTS assay for identifying genotoxic compounds that show differential cytotoxicity against isogenic chicken DT40 cell lines with known DNA damage response pathways - Rev3 mutant cell line (AID 743014); also: nearly all actives have a fitted effect of over 55% in size; also: potency is read from the fitted curve at half-maximal effect
[10] = qHTS assay for identifying genotoxic compounds that show differential cytotoxicity against isogenic chicken DT40 cell lines with known DNA damage response pathways - Rad54/Ku70 mutant cell line (AID 743015); also: nearly all actives have a fitted effect of over 60% in size; also: potency is read from the fitted curve at half-maximal effect
[11] = qHTS assay to identify small molecule antagonists of the androgen receptor (AR) signaling pathway - cell viability counter screen (AID 743033; also: nearly all actives have a fitted effect of over 45% in size; also: potency is read from the fitted curve at half-maximal effect)
[12] = qHTS assay to identify small molecule antagonists of the androgen receptor (AR) signaling pathway using the MDA cell line - cell viability counter screen (AID 743041; also: nearly all actives have a fitted effect of over 45% in size; also: potency is read from the fitted curve at half-maximal effect)
Method in brief: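 Viability counter screen run alongside the AR antagonist reporter: cells seeded 5 h before compound, R1881 added, 16 h incubation at 37C without CO2, fluorescent CellTiter-Fluor signal quantified.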

[13] = qHTS assay to identify small molecule antagonists of the glucocorticoid receptor (GR) signaling pathway - cell viability counter screen (AID 720693); also: nearly all actives have a fitted effect of over 55% in size; also: potency is read from the fitted curve at half-maximal effect
[14] = molecular target: Glucocorticoid receptor (Homo sapiens) (UniProt P04150); assay: qHTS assay to identify small molecule antagonists of the glucocorticoid receptor (GR) signaling pathway (AID 720692; active = well fitted inhibition curve with a large enough effect in the signal ratio in the repeat runs, not every such curve was filed as active; inconclusive = weak or mixed curves, or effect the other way; inactive = no such curve, though single readings can be large or run the other way; the % refers to the signal ratio)
Method in brief: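 HeLa GR-bla cells; cmpd + dex 5 nM final, 18 h 37 C; LiveBLAzer B/G FRET substrate 2 h RT; fluorescence intensity read. Antagonist mode, qHTS.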

[15] = qHTS assay for identifying genotoxic compounds that show differential cytotoxicity against isogenic chicken DT40 cell lines with known DNA damage response pathways - wild type cell line (AID 743012); also: nearly all actives have a fitted effect of over 60% in size; also: potency is read from the fitted curve at half-maximal effect
Method in brief: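 Wild type DT40, 300 cells/well, ~0.5 h settle at 37 C/5% CO2; compounds in DMSO added by pintool; 40 h at 37 C/5% CO2; CellTiter-Glo, 30 min RT; luminescence.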

[16] = molecular target: Androgen receptor (Homo sapiens) (UniProt P10275); assay: qHTS assay to identify small molecule antagonists of the androgen receptor (AR) signaling pathway (AID 743035; active = well fitted inhibition curve with a large enough effect in the signal ratio in the repeat runs, not every such curve was filed as active; inconclusive = weak or mixed curves, or effect the other way; inactive = no such curve, though single readings can be large or run the other way; the % refers to the signal ratio; also: potency is read from the fitted curve at half-maximal effect)
Androgen receptor (Homo sapiens), sequence (P10275 whole entry, looked up): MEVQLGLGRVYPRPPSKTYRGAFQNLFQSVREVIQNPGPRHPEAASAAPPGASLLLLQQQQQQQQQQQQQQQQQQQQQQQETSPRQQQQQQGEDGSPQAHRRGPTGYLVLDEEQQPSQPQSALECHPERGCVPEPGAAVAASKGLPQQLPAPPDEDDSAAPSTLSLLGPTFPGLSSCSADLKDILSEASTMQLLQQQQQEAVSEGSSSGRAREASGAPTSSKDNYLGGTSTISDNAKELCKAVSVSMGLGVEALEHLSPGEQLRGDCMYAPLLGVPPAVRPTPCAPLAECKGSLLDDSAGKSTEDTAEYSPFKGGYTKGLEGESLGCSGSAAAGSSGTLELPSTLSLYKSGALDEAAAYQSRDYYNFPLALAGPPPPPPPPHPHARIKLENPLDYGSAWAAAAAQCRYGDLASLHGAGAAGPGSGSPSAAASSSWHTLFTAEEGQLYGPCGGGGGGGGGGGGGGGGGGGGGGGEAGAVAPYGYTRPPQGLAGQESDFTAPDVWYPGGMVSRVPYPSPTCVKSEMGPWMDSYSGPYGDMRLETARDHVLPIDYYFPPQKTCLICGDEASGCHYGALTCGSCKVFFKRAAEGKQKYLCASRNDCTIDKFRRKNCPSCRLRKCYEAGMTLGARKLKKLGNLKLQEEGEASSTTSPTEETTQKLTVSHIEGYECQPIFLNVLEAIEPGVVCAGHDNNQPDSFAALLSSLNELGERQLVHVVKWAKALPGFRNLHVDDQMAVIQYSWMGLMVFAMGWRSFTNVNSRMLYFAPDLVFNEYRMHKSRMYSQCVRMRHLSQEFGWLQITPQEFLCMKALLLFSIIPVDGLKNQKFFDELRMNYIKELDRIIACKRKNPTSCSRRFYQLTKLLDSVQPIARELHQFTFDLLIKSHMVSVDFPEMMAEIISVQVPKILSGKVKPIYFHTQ
Method in brief: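 Fluorescence from a beta-lactamase FRET substrate (LiveBLAzer B/G, 2 h, room temperature) measured inhibition of R1881-stimulated signaling in GeneBLAzer AR-UAS-bla HEK293 cells exposed to compound for 16 h at 37C.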

[17] = molecular target: Androgen receptor (Homo sapiens) (UniProt P10275); assay: qHTS assay to identify small molecule agonists of the androgen receptor (AR) signaling pathway using the MDA cell line (AID 743040; also: nearly all actives have a fitted effect of over 20% in size)
Method in brief: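 Luminescence from ONE-Glo, read after 30 min at room temperature, reflects MMTV-driven luciferase in MDA-kb2 cells (AR- and GR-responsive). Treatment lasted 16 h at 37C, 0% CO2.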

[18] = molecular target: Androgen receptor (Homo sapiens) (UniProt P10275); assay: qHTS assay to identify small molecule antagonists of the androgen receptor (AR) signaling pathway using the MDA cell line (AID 743042; also: potency is read from the fitted curve at half-maximal effect; nearly all actives have a fitted effect of over 55% in size)
Method in brief: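 MDA-kb2 cells (human breast carcinoma, stably carrying an MMTV-luciferase reporter responsive to AR and GR) were plated at 3,000 cells/well and preincubated 5 hr at 37C, then given compound plus R1881 agonist for 16 h. ONE-Glo luminescence was read.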

| Compound | Potency [1] | outcome [2] | Potency [3] | Potency [4] | outcome [5] | Potency [6] | outcome [7] | Potency [8] | Potency [9] | Potency [10] | Potency [11] | Potency [12] | Potency [13] | Potency [14] | Potency [15] | Potency [16] | Potency [17] | Potency [18] |
| --- | --- | --- | --- | --- | --- | --- | --- | --- | --- | --- | --- | --- | --- | --- | --- | --- | --- | --- |
| Oc1ccc(O)cc1 | inactive | inactive | inactive | inactive | inactive | inactive | inactive | inactive | 18.8 µM (active) and 24.2 µM (active) and 48.6 µM (active) | 26.6 µM (active) and 13.6 µM (active) and 54.5 µM (active) | inactive | inactive | – | – | – | – | – | – |
| Nc1ccccc1N | inactive | inactive | inactive | inactive | inactive | – | inactive | inactive | 31.4 µM (active) and 10.3 µM (active) | 62.6 µM (active) and 9.15 µM (active) | inactive | inactive | inactive | – | – | – | – | – |
| CC(C)OC=O | inactive | inactive | inactive | inactive | inactive | inactive | inactive | inactive | 72.9 µM (active) and inactive | inactive | inactive | inactive | inactive | inactive | – | – | – | – |
| NC=O | inactive | inactive | inactive | inactive | inactive | inactive | inactive | – | inactive | inactive | inactive | inactive | inactive | – | inactive | – | – | – |
| CC(=O)Oc1ccccc1C(=O)Nc1ncc([N+](=O)[O-])s1 | inactive | inactive | inactive | inactive | inactive | inactive | inactive | – | 10.6 µM (active) and 62.4 µM (active) | 13.3 µM (active) | inactive and 7.06 µM (active) | inactive | 11.2 µM (active) | – | – | – | – | – |
| Cc1c(C(N)=O)cc([N+](=O)[O-])cc1[N+](=O)[O-] | inactive | inactive | inactive | inactive | inactive | inactive | inactive | inactive | inactive | inactive | inactive | inactive | – | inactive | inactive | – | – | – |
| COc1cccc2c1C(=O)c1c(O)c3c(c(O)c1C2=O)C[C@@](O)(C(=O)CO)C[C@@H]3O[C@H]1C[C@H](N)[C@H](O)[C@H](C)O1 | inactive | inactive | inactive | inactive | inactive | inactive | inactive | 535 nM [inconclusive] (active) and 174 nM (active) | inactive and 84.1 nM (active) and 9.7 nM (active) | inactive and 10.6 nM (active) and 3.1 nM (active) | inactive | inactive | – | inactive | inactive and 66.8 nM (active) and 24.3 nM (active) | – | – | – |
| COc1ccc(OC)c(C(O)CNC(=O)CN)c1 (configuration not stated) | inactive | inactive | inactive | inactive | inactive | inactive | inactive | inactive | – | inactive | inactive | inactive | – | – | inactive | – | – | – |
| O=C(Nc1ccc([N+](=O)[O-])cc1Cl)c1cc(Cl)ccc1O | inactive | inactive | inactive | inactive | inactive | inactive | inactive | inactive | 473 nM (active) and 686 nM (active) | 473 nM (active) and 611 nM (active) | 1.51 µM (active) and 436 nM (active) | – | – | – | – | – | – | – |
| CCCCC(CC)COCC1CO1 (configuration not stated) | inactive | inactive | inactive | inactive | inactive | inactive | inactive | inactive | inactive | inactive | inactive | inactive | inactive | – | – | – | – | – |
| O=C(Nc1ccc(Cl)cc1)Nc1ccc(Cl)c(Cl)c1 | inactive | inactive | inactive | inactive | inactive | inactive | inactive | – | 2.66 µM (active) and 4.31 µM (active) and 2.17 µM (active) | 2.66 µM (active) and 5.42 µM (active) and 2.17 µM (active) | 3.38 µM (active) and 1.94 µM (active) and 3.89 µM (active) | 24.3 µM (active) | 4.77 µM (active) and 7.73 µM (active) and 6.92 µM (active) | – | 3.35 µM (active) and 6.08 µM (active) and 2.73 µM (active) | 6.01 µM (active) and 4.36 µM (active) | inactive | 43.1 µM (active) and 13.7 µM (active) |
| O=C(c1ccc(OCCN2CCCCC2)cc1)c1c(-c2ccc(O)cc2)sc2cc(O)ccc12 | inactive | inactive | inactive | inactive | inactive | inactive | inactive | – | 1.06 µM (active) and 612 nM (active) and 686 nM (active) | 7.5 µM (active) and 9.7 µM (active) and 1.37 µM (active) | 21.9 µM (active) and 38.9 µM (active) | 68.7 µM (active) and 61.1 µM (active) | 23.9 µM (active) | – | – | – | – | – |
| CN(C)CCN(Cc1cccs1)c1ccccn1 | inactive | inactive | inactive | inactive | inactive | inactive | inactive | inactive | inactive | inactive | inactive | inactive | inactive | – | 29.8 µM (active) and inactive | – | – | – |
| c1ccc2c(c1)Oc1ccccc1S2 | inactive | inactive | inactive | inactive | inactive | inactive | inactive | inactive | inactive | inactive | inactive | inactive | – | inactive | – | – | – | – |
